This passage reports growth results from PubChem BioAssay (NCI).

The panel holds about 83,000 compounds, 20% with a hit somewhere; the sample as a whole holds those more often.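 The test compound was applied at a single concentration to cells in 96-well plates for 48 hours, and percent growth was recorded.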 Unmarked numbers belong to inactive results. Active and inactive are the calls of the source. Rule for the calls: active = growth percent below 10; inactive = the rest.

Among the test systems are HCT-15 colon; HT29 colon; SNB-75 CNS; SNB-19 CNS; U251 CNS; PC-3 prostate; SK-MEL-5 melanoma; UACC-62 melanoma; LOX IMVI melanoma; SK-MEL-28 melanoma; SK-MEL-2 melanoma; EKVX NSCLC; SN12C renal; UO-31 renal; TK-10 renal; ACHN renal; CAKI-1 renal; A498 renal; CCRF-CEM leukemia; MOLT-4 leukemia.
Test in all cases: NCI-60 one-dose screen, 48 h (100 = growth as untreated, 0 = no growth, -100 = all killed)
Common to all, as to conditions: 10 µM unless noted

Take `[O-]/[N+](=C\c1ccc(-n2cc(Cc3ccccc3Cc3cn(-c4ccc(/C=[N+](/[O-])c5ccccc5)cc4)nn3)nn2)cc1)c1ccccc1`: the growth in the experiment with HCT-15 colon was 98.8%; in the experiment with HT29 colon it was 101%; in the experiment with SNB-75 CNS, 91.9%; in the experiment on SNB-19 CNS, 96.7%; in the experiment on U251 CNS it was 107%; in the experiment on PC-3 prostate, 103%. Moreover, the growth in the experiment with SK-MEL-5 melanoma is 105%; in the experiment with UACC-62 melanoma, 94.7%; with LOX IMVI melanoma it was 87.9%; in the experiment on SK-MEL-28 melanoma it was 110%; in the experiment with SK-MEL-2 melanoma, 111%; in the experiment on EKVX NSCLC, 96.8%. In addition, the growth in the experiment with SN12C renal was 101%; in the experiment with UO-31 renal, 93.3%; in the experiment with TK-10 renal it was 121%; in the experiment on ACHN renal, 103%; with CAKI-1 renal, 98.8%; with A498 renal, 83.3%. Further, the figures for the growth in the experiment on CCRF-CEM leukemia and in the experiment with MOLT-4 leukemia were 103% and 89.5%, respectively.
On to `Cc1ccccc1/C=C/C(=O)c1cccc(OCCCCOc2cccc(C(=O)/C=C/c3ccccc3C)c2)c1`, for which the growth with HCT-15 colon was 84.6%; with HT29 colon, 86.8%; with SNB-75 CNS, 90.9%; with SNB-19 CNS, 93.5%; in the experiment on U251 CNS, 93%; with PC-3 prostate, 100%. Besides, the growth in the experiment on SK-MEL-5 melanoma was 101%; in the experiment on UACC-62 melanoma it was 74.8%; with LOX IMVI melanoma, 95.9%; with SK-MEL-28 melanoma it was 95.2%; in the experiment with SK-MEL-2 melanoma it was 103%; with EKVX NSCLC, 94.6%. Besides, the growth is 90.7% in the experiment on SN12C renal; 80.7% with UO-31 renal; 101% in the experiment with TK-10 renal; 101% with ACHN renal; 86% in the experiment on CAKI-1 renal; 86% in the experiment with A498 renal. Moreover, the growth with CCRF-CEM leukemia is 104%; in the experiment with MOLT-4 leukemia, 94.5%.
Turning to `C=C(C)[C@@H]1CC[C@]2(C(=O)N3CCOCC3)CC[C@]3(C)[C@H](CC[C@@H]4[C@@]5(C)C/C(=C/c6ccncc6)C(=O)C(C)(C)[C@@H]5CC[C@]43C)[C@@H]12`, the growth in the experiment with HCT-15 colon was 42.6%; in the experiment with HT29 colon it was 33.8%; in the experiment with SNB-75 CNS, 78.5%; in the experiment on SNB-19 CNS, 76.9%; in the experiment with U251 CNS, 55.7%; in the experiment on PC-3 prostate, 25.2%. Moreover, the growth in the experiment on SK-MEL-5 melanoma is 60.6%; with UACC-62 melanoma, 43.1%; in the experiment on LOX IMVI melanoma it was 60%; in the experiment with SK-MEL-28 melanoma, 74%; with SK-MEL-2 melanoma, 72.2%; in the experiment with EKVX NSCLC it was 60.8%. Besides, the growth in the experiment on SN12C renal was 62.6%; in the experiment with UO-31 renal it was 52.6%; in the experiment on TK-10 renal, 91%; with ACHN renal, 58.4%; in the experiment on CAKI-1 renal it was 56.8%; in the experiment with A498 renal, 68.9%. Besides, the results for the growth with CCRF-CEM leukemia and in the experiment with MOLT-4 leukemia were 31.7% and 30.3%, respectively.
As to `COc1ccc(C(=O)C/C(=C\c2ccc(Cl)cc2)C(=O)NCc2ccccc2)cc1`, the growth in the experiment on HCT-15 colon is 47%; in the experiment on HT29 colon it was 82.1%; in the experiment with SNB-75 CNS it was 100%; in the experiment with SNB-19 CNS it was 85.5%; with U251 CNS, 70.6%; in the experiment with PC-3 prostate, 56.4%. In addition, the growth is 93.4% with SK-MEL-5 melanoma; 67.3% in the experiment on UACC-62 melanoma; 77.9% with LOX IMVI melanoma; 91.2% in the experiment on SK-MEL-28 melanoma; 79.6% with SK-MEL-2 melanoma; 95.6% with EKVX NSCLC. Also, the growth with SN12C renal was 91.3%; in the experiment on UO-31 renal it was 76%; in the experiment with TK-10 renal it was 72.7%; in the experiment on ACHN renal, 92.7%; in the experiment with CAKI-1 renal, 87.4%; in the experiment on A498 renal it was 88%. In addition, the growth in the experiment on CCRF-CEM leukemia is 73.5%; with MOLT-4 leukemia, 72.9%.
For `Cc1nc2sc(C(=O)Nc3ccc(Br)cc3)c(N)c2cc1C(O)c1ccccc1` (stereo not given), the growth in the experiment on HCT-15 colon is 34.7%; with HT29 colon, 36.7%; with SNB-75 CNS, 62.6%; with SNB-19 CNS, 67.7%; with U251 CNS it was 54%; in the experiment with PC-3 prostate, 61.4%. The growth is 39.9% in the experiment on SK-MEL-5 melanoma; 41.8% with UACC-62 melanoma; 61.3% with LOX IMVI melanoma; 67.8% in the experiment with SK-MEL-28 melanoma; 81.5% with SK-MEL-2 melanoma; 55.3% in the experiment on EKVX NSCLC. Moreover, the growth in the experiment with SN12C renal is 68%; with UO-31 renal it was 62.1%; with TK-10 renal it was 85.4%; with ACHN renal, 72.4%; with CAKI-1 renal, 65%; in the experiment on A498 renal, 51.9%. Besides, the growth with CCRF-CEM leukemia was 43.4%; with MOLT-4 leukemia, 26.2%.
Consider `CCC(C)N(CCNc1cc(OC)cc2cccnc12)CC(C)C` (stereo not given), for which the growth in the experiment on HCT-15 colon was 71.7%; in the experiment with HT29 colon, 73.7%; with SNB-75 CNS, 109%; with SNB-19 CNS, 94.3%; in the experiment on U251 CNS it was 99.4%; in the experiment with PC-3 prostate it was 83.5%. The growth in the experiment with SK-MEL-5 melanoma is 103%; in the experiment on UACC-62 melanoma it was 88.9%; in the experiment on LOX IMVI melanoma, 76.9%; in the experiment on SK-MEL-28 melanoma, 109%; in the experiment on SK-MEL-2 melanoma, 110%; in the experiment with EKVX NSCLC, 95.5%. Also, the growth in the experiment on SN12C renal is 101%; in the experiment on UO-31 renal it was 67.2%; in the experiment with TK-10 renal, 101%; in the experiment on ACHN renal it was 85.6%; with CAKI-1 renal, 94.1%; in the experiment on A498 renal it was 92.8%. Moreover, the growth in the experiment on CCRF-CEM leukemia was 90.9%; with MOLT-4 leukemia, 87.4%.
Consider `Cc1cn(-c2cc(NC(=O)c3cncc(C#Cc4cnc(N)c5ncccc45)c3)cc(C(F)(F)F)c2)cn1`, for which the growth with HCT-15 colon was 59.6%; in the experiment with HT29 colon, 35.4%; with SNB-75 CNS, 89.4%; in the experiment on SNB-19 CNS, 106%; in the experiment with U251 CNS, 85.7%; with PC-3 prostate it was 84.7%. The growth is 18.3% in the experiment with SK-MEL-5 melanoma; 35.2% in the experiment with UACC-62 melanoma; 21.5% in the experiment with LOX IMVI melanoma; 40.5% in the experiment with SK-MEL-28 melanoma; 6.39% (active) in the experiment with SK-MEL-2 melanoma; 85.1% in the experiment on EKVX NSCLC. The growth in the experiment with SN12C renal was 58.3%; with UO-31 renal, 25.4%; in the experiment with TK-10 renal it was 90.3%; in the experiment on ACHN renal, 73.4%; in the experiment on CAKI-1 renal it was 92%; with A498 renal, 60.7%. In addition, the values for the growth in the experiment with CCRF-CEM leukemia and in the experiment on MOLT-4 leukemia were 32.5% and 34.7%, respectively.
Turning to `CCOC(=O)c1c(NC(=O)c2cccc(C(F)(F)F)c2)sc2c(CN(C)C)c(O)ccc12`, the growth in the experiment on HCT-15 colon was 10.6%; in the experiment with HT29 colon it was 13.5%; in the experiment on SNB-75 CNS, 83%; in the experiment on SNB-19 CNS, 88.4%; with U251 CNS it was 16.5%; in the experiment with PC-3 prostate it was 60.3%. Further, the growth in the experiment on SK-MEL-5 melanoma is 93.6%; in the experiment on UACC-62 melanoma it was 102%; with LOX IMVI melanoma it was 16.5%; with SK-MEL-28 melanoma, 17%; with SK-MEL-2 melanoma it was 108%; with EKVX NSCLC it was 98.8%. Also, the growth in the experiment on SN12C renal was 90%; with UO-31 renal, 48.9%; in the experiment with TK-10 renal it was 113%; with ACHN renal, 45.5%; in the experiment on CAKI-1 renal, 71.1%; in the experiment with A498 renal, 82%. Besides, the growth with CCRF-CEM leukemia is 9.93% (active); in the experiment on MOLT-4 leukemia, 43.4%.
